A selection: hits, their analogues and other compounds. The true share with any hit is near 18%.
TGFb inhibitor: TGF-b pathway inhibition. HepG2 CAGA-GFP TGF-b/SMAD3 reporter, GFP fluorescence, 18 h; TGF-beta stimulated, 500 pg/mL final. AID 588855. 410,000 tested, 1.2% active. Potency, µM (series often up to 46.1 µM), for inactives: at the highest dose activity, negative = inhibition, usual class: inhibitors; also: potency is read from the fitted curve at half-maximal effect; % is scaled to controls: 0 for no effect and ±100 for the full control effect; nearly all actives have a fitted effect of over 65% in size
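Per well, imaged GFP fluorescence of HEPG2 CAGA-GFP cells gives the signal; cells get compound, then TGF-beta (500 pg/mL final), 18 h at 37 degrees C; %Activity versus -TGF-beta and +DMSO controls.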
TDP1 cell noCPT: qHTS for Inhibitors of human tyrosyl-DNA phosphodiesterase 1 (TDP1): qHTS in cells in absence of CPT | DT40 Tdp1-/- hTDP1 cells, no CPT, ATP luminescence, 48 h | AID 686978, 2013 | 420,000 tested, 15% active | Potency, µM (titrated, usually from 46.2 µM), for inactives: top-dose activity change, negative = growth inhibition, usual class: inhibitors; also: potency is read from the fitted curve at half-maximal effect; % is scaled to controls: 0 for no effect and ±100 for the full control effect; nearly all actives have a fitted effect of over 55% in size
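Chicken DT40 Tdp1-/- cells stably complemented with human TDP1 were seeded at 400 cells/well with DMSO in place of 20 nM camptothecin. After compound pinning, cells grew at least 48 hr at 37 °C; viability read by CellTiter-Glo luminescence.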
TDP1 block: blocks human tyrosyl-DNA phosphodiesterase 1; 350,000 tested, 0.28% active; AID 485290; Q9NUW8; recombinant TDP1, AlphaScreen DNA substrate cleavage; Potency, µM (series often up to 130 µM), for the others: at the highest dose activity change, negative = inhibition, usual class: inhibitors; also: potency is read from the fitted curve at half-maximal effect; % is scaled to controls: 0 for no effect and ±100 for the full control effect; nearly all actives have a fitted effect of over 40% in size
Target sequence (Q9NUW8 whole entry, looked up): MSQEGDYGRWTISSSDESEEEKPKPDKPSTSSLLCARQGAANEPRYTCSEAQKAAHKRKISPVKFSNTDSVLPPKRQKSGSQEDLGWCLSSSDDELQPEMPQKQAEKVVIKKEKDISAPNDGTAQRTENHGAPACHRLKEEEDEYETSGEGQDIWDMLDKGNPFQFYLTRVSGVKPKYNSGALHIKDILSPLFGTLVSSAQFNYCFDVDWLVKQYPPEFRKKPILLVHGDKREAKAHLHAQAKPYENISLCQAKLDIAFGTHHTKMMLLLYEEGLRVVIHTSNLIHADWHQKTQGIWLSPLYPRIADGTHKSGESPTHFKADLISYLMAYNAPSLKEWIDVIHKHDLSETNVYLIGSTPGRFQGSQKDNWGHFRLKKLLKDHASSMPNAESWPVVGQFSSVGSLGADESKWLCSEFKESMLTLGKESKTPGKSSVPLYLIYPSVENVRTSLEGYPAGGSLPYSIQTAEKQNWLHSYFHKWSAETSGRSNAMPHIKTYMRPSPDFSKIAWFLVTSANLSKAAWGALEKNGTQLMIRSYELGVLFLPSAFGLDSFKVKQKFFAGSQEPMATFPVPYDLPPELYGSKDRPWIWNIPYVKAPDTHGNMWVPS
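Recombinant E. coli-expressed Tdp1 (1 nM) preincubated with compound 15 min at RT, then 5'-biotin/3'-phosphotyrosine-FITC DNA substrate (15 nM) added for 5 min. AlphaScreen beads (10 ug/ml) added, 10 min RT; tyrosine-FITC cleavage read as signal loss.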
DT40 TDP1 CPT: DT40-hTDP1 cell growth loss with CPT | chicken DT40 Tdp1-/-;hTDP1 cells + 20 nM CPT, ATP luminescence, 48 h | Potency, µM (doses to about 46.2 µM), inactives show at the highest dose activity change, negative = growth inhibition, actives largely listed as inhibitors | 420,000 tested, 12% active | AID 686979; also: potency is read from the fitted curve at half-maximal effect; % is scaled to controls: 0 for no effect and ±100 for the full control effect; nearly all actives have a fitted effect of over 55% in size
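Chicken DT40 Tdp1-/- cells complemented with human TDP1, 400 cells/well, exposed to compounds plus 20 nM camptothecin for at least 48 h at 37 C; viability read as ATP content by CellTiter-Glo luminescence.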
IL1B secr inh: inhibitors of inflammasome signaling (IL-1 beta secretion) | activity change, % at 57.5 µM | 360,000 tested, 4.7% active | THP-1 LPS/ATP IL-1B secretion, AlphaLISA, 16 h; active compounds read low; in the data active = activity change below about -50%; inconclusive = mostly about -30% to -49%; also: % is scaled to controls: 0 for no effect and ±100 for the full control effect
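Secreted IL-1B measured by AlphaLISA bead assay after 16 h compound exposure of THP-1 cells; compounds (final up to 57.5 uM) added 1 h before LPS (250 ng/mL) and ATP (1.25 mM) stimulation; lower signal means less secretion.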
HepG2 tox: HepG2 cytotoxicity, counter-screen for TGF-b inhibitors; HepG2 CAGA-GFP viability, ATP luminescence, 18 h; Potency, µM (titrated, usually from 46.1 µM), for the others: at the highest dose activity change, negative = cytotoxicity, usual class: cytotoxic; 410,000 tested, 0.76% active; also: potency is read from the fitted curve at half-maximal effect
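CellTiter-Glo luminescence gave cytotoxicity after 18 hours at 37 degrees C. The cells were HepG2 CAGA-GFP in 1% FBS DMEM, stimulated with 500 pg/mL TGF-beta after compound addition. %Activity was normalised to no-cell wells (complete cell-killing) and DMSO (no toxicity), and curves were fitted and classified.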
* marks the source's active call; other numbers are inactive results; ? = inconclusive; . = no result shown; [ ] = dose if it differs, or a comment. Unless noted, calls follow the shape of the dose curve; as a rule, active = well fitted curve in the direction sought with a large enough effect; inconclusive = small, poorly fitted or top-dose-only effect, or another doubt; inactive = no such curve, though single readings can be large; an effect the other way counts as inactive or inconclusive.

SMILES	TGFb inhibitor	TDP1 cell noCPT	TDP1 block	DT40 TDP1 CPT	IL1B secr inh	HepG2 tox
CCOCCCNC(=O)c1c(NC(=O)c2nc(SCC)ncc2Cl)sc2c1CCCC2	16%	10µM*	.	?	.	-2%
Cc1ccc(S(=O)(=O)NCCc2sc3nc(-c4ccccc4)nn3c2C)cc1C	?	-29%	0%	-6%	.	-12%
COc1cccc(-n2ccnc2SCC(=O)Nc2cccc3ccccc23)c1	-22%	?	9%	?	.	-31%
Cc1ccc(-n2c(=O)c3ccc(C(=O)NCc4ccccc4Cl)cc3n(Cc3ccccc3F)c2=O)cc1	?	3%	0%	-7%	.	-22%
CCN(CC)c1ccc(/C=C/c2cccc[n+]2C)c(OC)c1	26%	0.052µM*	.	1.2µM*	-92*	-16%
Cc1ccc(C)c(CNC(=O)c2sc3ncnc(N(C)C4CCCCC4)c3c2C)c1	12%	?	0%	23µM*	.	-16%
CCC(C)c1nc2ccsc2c(N2CCOC2=O)c1-c1ccccc1 (stereo unspecified)	-12%	?	.	?	-8	-25%
COc1ccc(-n2c(=O)c3ccccc3n(Cc3cccc(C)c3)c2=O)cc1	?	-20%	-2%	?	.	6%
COc1ccc(S(=O)(=O)NCc2ccccn2)cc1NC(=O)c1ccccc1F	-29%	2.6µM*	6%	2.3µM*	33	-16%
CCC(C)(C)C1CCc2[nH]nc(C(=O)NCCNC(=O)OC(C)(C)C)c2C1 (stereo unspecified)	?	?	-3%	?	-2	-11%
OC1CCN(Cc2ccc3c(c2)CN(C/C=C/c2ccco2)CCO3)CC1	.	-12%	.	-17%[9.04 µM]	.	.
Cc1cc2c(nc1C)CCCN2CC(O)CN1CCCc2nc(C)c(C)cc21	.	.	7%[21 µM]	.	.	.
O=C(Nc1ccc2ccccc2c1)c1ccc2[nH]c(=O)c(=O)[nH]c2c1	11%	17%	.	?	0	5%
Cc1ccc(S(=O)(=O)N2CCCC(C(=O)N3CCCc4ccccc43)C2)cc1 (stereo unspecified)	-13%	21µM*	1%	21µM*	9	-9%
CC(C)CNC(=S)NC(=O)c1ccc(Cl)cc1Cl	-30%	?	0%	13µM*	71	-25%
CCOC(=O)c1sc(=S)n(-c2cc(F)ccc2F)c1N	0%	-28%	-1%	?	-18	-5%
CSc1ncc(Cl)c(C(=O)Nc2nnc(SC/C=C/c3ccccc3)s2)n1	?	-8%	9%	-9%	16	-15%
COc1ccccc1N1CCN(C(=O)c2cc(C)oc2C)CC1	-12%	?	0%	-14%	3	-22%
COc1ccccc1/C=C/c1nc2ccccc2o1	-8%	-17%	.	-15%	.	-21%
CCCCCCCCNC1=CC(=O)CC(C)(C)C1	-2%	16µM*	2%	?	13	-51%
CC(C(=O)N/N=C/c1ccc(N(C)C)c(Br)c1)N(c1ccccc1)S(C)(=O)=O (stereo unspecified)	-4%	9.2µM*	2%	?	-7	-18%
CN1CCN(c2ccc(CNC(=O)C3Cc4c(-c5ccccc5)ccnc4O3)cc2)CC1 (stereo unspecified)	11%	?	.	?	-24	-29%
CCC1=C[C@@H]2CN(C1)Cc1c([nH]c3ccccc13)[C@@](C(=O)OC)(c1cc3c(cc1OC)N(C)[C@H]1[C@@](O)(C(=O)OC)[C@H](OC(C)=O)[C@]4(CC)C=CCN5CC[C@]31[C@@H]54)C2	?	0.053µM*	15%	0.06µM*	.	-20%
CC(=O)Nc1cccc(-c2ccnc3c2CC(C)(C(=O)Nc2cccc(NS(C)(=O)=O)c2)O3)c1 (stereo unspecified)	6%	-28%	.	-7%	-19	-4%
COc1ccc([N+](=O)[O-])cc1Nc1c2ccccc2nc2ccccc12	?	2.6µM*	-3%	2.6µM*	-29	-46%
SMILES	TGFb inhibitor	TDP1 cell noCPT	TDP1 block	DT40 TDP1 CPT	IL1B secr inh	HepG2 tox
CCc1oc2ccccc2c1C(=O)c1cc(I)c(O)c(I)c1	.	?	4%	?	.	.
O=C(Nc1cccc(S(=O)(=O)N2CCCCC2)c1)c1cc(=O)[nH]c2ccccc12	0%	18µM*	6%	23µM*	?	-1%
CCc1nc(SCC(=O)Nc2cc(OC)ccc2OC)c2c(C)c(C)sc2n1	-28%	26µM*	.	18µM*	-5	-24%
CCc1ccc(-c2nc(CN3CCC(C(=O)N4CCN(c5ccccn5)CC4)CC3)c(C)o2)cc1	0%	18µM*	1%	23µM*	-53*	-54%
CCS(=O)(=O)Nc1ccc(C(=O)CC2(O)C(=O)Nc3ccc(Br)cc32)cc1 (stereo unspecified)	?	6.5µM*	2%	21µM*	32	-26%
C=CCS/C(N)=N\N=C\c1cc(Br)cc([N+](=O)[O-])c1O	21%	7.3µM*	6%	?	9	49%
CC1CCN(C(=O)COC(=O)c2cccc(S(=O)(=O)N3CCOCC3)c2)CC1	11%	-26%	.	5%	13	4%
Cc1noc(NS(=O)(=O)c2ccc(NC(=O)c3ccc(N4C(=O)c5ccccc5C4=O)cc3)cc2)c1C	?	-14%	50µM*	3%	0	-15%
Cc1c(C(=O)N(C)Cc2ccc(F)cc2)sc(=O)n1Cc1ccccc1C#N	-17%	16µM*	.	23µM*	1	-12%
N#Cc1ccc(C(=O)N2CCC3CC2c2cc(N4CCCCC4)ccc23)cc1 (stereo unspecified)	6%	16µM*	.	16µM*	10	7%
CC(C)CC(N)c1csc(NC(=O)Nc2ccccc2C(C)(C)C)n1 (stereo unspecified)	14µM*	?	.	?	?	-100%

Compound activity as filed in PubChem.
